# Whole data set: some 9,900 sequences, median “r (bound/input frequency ratio)” near 0.7, cut for the highest 2% near 6.5. For the sample, the highest values were picked, then their nearest neighbours and some sequences at random.
# B1: ENSMUSG00000061578.898|Ksr2 (ssRNA)
# RNA: GGGAGUUCUACAGUCCGACGAUCGCUUCGAUAUCCGCAUGCUAGACACUACCCAAACCCUAGCACUCUCCCAGUGACUCUCCUAUGAGUACAUAUGCCAUCCUGCUUCCUUUGUGGCAAAACCCUGGGUCACCCAGAGACAGAUUUCCCAGAAUCCCUGGGCCACUUCUCAAUUCUACCCAUGACAGACAUGUCCCAUCCAUGAGCCCAGAUAGUCAAAGACUUCAGCACAAGGGUGUUUAGAGUAGGCAGUGUGGAAGUAUCAAUAAGGUUAUUGAGAUGAGGAUUUAGAAAGAUCCAUGUACUCUUGCGGUCGCACUAGUGUGGAAUUCUCGGGUGUCAAGG
# B2: ENSMUSG00000042529.46|Kcnj12|142:149 (ssRNA)
# RNA: GGGAGUUCUACAGUCCGACGAUCGCUUCGAUAUCCGCAUGCUAGGCCAAAAUGACUGGCUCACGGCCUCGGAGGCUGAUGUAUACCCAUGGGCAAGGAGGUGACUUCUUGGGGUAGGGUUGCUCAGGAGUUAGGGACUCUGCUGGAGGCCUUAGGUGCAGGUCCCAGCCCCGGUGGGAGGAGGCACACAUACUACACUUCAUUGGUUUUUAACUUGGGCAAGACUGUUUACAAACAAAAACAAACAAACAAACAAUCAAAAAAAAAACCCACCCCACAAAACACAAGAAAACAUUAACAGGUGCUCUUGCGGUCGCACUAGUGUGGAAUUCUCGGGUGUCAAGG
# B3: ENSMUSG00000031028.261|Tub (ssRNA)
# RNA: GGGAGUUCUACAGUCCGACGAUCGCUUCGAUAUCCGCAUGCUACCAGAGGGAAGCAAAGAGCAUUUAGACAUUGCUUUUUGCUUUGAAAUAGAUAUGUUUGGAAACGCUAAGUAGAAGUUUAAAAAGUAGAGUCAUGUAGAGUCAUGCUUUGAAUAUGUGGGUCAUGCUUUAGAUAUGAAGAGGCUAUGCAGGUAAGGAGGCUGGAUUGAUGUAAAUGGAAGUAGUACUUUAAGAAAGCUCUAGAUUUCCCAGGUUGGACACUCGACGAAAGGCACACCUGCUGCAGCAGGUUCUGACACACCCUCUUGCGGUCGCACUAGUGUGGAAUUCUCGGGUGUCAAGG
# B4: ENSMUSG00000043670.150|Diras1|4:8;157:162;227:231 (ssRNA)
# RNA: GGGAGUUCUACAGUCCGACGAUCGCUUCGAUAUCCGCAUGCUAGGACACACGAGUGGCUGCCUGGACACUGCCCACCUGGACACCAGCCUUCUGCUGAGAUAGAGACCUUGGCACAGUGGCACCUCGACAGCCACCCCGACUGGGGGUUUGGGGUGCUGAGGGUGGGGUGCCCAGCUGAGAGUCUAUCAGCAAAGUCCCACACACCGGUGAUAGGACUAGUGGCUGCUGCCCUAGGGCUCUGACAGAAUCUGAGCCUCUUUGCUGGUCAACACAACUCUGGAGACUGUCCCCCAUGUCUGCCCCUCUUGCGGUCGCACUAGUGUGGAAUUCUCGGGUGUCAAGG
# B5: ENSMUSG00000034801.46|Sos2 (ssRNA)
# RNA: GGGAGUUCUACAGUCCGACGAUCGCUUCGAUAUCCGCAUGCUACCACCCGCCACUGUAUAGACUGCCUCUGCUGGAAAAUGCAGAAACUCCUCAAUGACCUUGGCCAUAUGUAGUCAUUGACACUGGAAUAGUAUUUGUAAAGGUUUUUAAUUUAUUCAAAAAGACAUAGUAUUUUAGUACUUUUUACAGAAAUGCUACUGAUUAAAUAAGCUCUUAAGAAUUAGUAAACUUGUUGGAUGGCAGUGGCCCACAGCUGUAAUCCCAGCACCCUGGUUGCAGGGGCAGGUGGGCUUCAGGGUUUGCUCUUGCGGUCGCACUAGUGUGGAAUUCUCGGGUGUCAAGG
# B6: ENSMUSG00000043670.73|Diras1 (ssRNA)
# RNA: GGGAGUUCUACAGUCCGACGAUCGCUUCGAUAUCCGCAUGCUAACACACUGGAGGUUUGAUCCCUGUGGAUCUGAAAACAGGGACCUGGCUAAGGAACUGCUCAUCCCAGUCAGGCCCAGAGAGGUUACCUUGCCUCUCCAUCUCUGUCCCUGUGUGCCCAGCCAUGCCCACUGUCCCUGUCCCUCACAUUCUAUCACUGUGACCUCUGGGGAGUGCCCAUUGACCUCAUCUUCCUUCACUAAUAUCUUAUUUCUUUCACCUGAUCCUGUCCUUUCCCCGUGACCUCUGACCUGUGGCCUUCCCUCUUGCGGUCGCACUAGUGUGGAAUUCUCGGGUGUCAAGG
# B7: ENSMUSG00000004113.197|Cacna1b|112:116 (ssRNA)
# RNA: GGGAGUUCUACAGUCCGACGAUCGCUUCGAUAUCCGCAUGCUACCUCUGCUCAACCAAGUGCCUGAUCUCUGGCUCUGAGCAUCGUGGAUGAGGUACGGCCUCAGGAAGCAUCGGGUGGAUUGGGUGGGAGCUGCUCAGAGCAGCACGGGGGCUACACACUUAGGGACAUUGACAGUGUCCAUCAGCAUGUCAGAGAAGCAGCUGUAGUGCCCGUGUUUCUCCCUGAGUCAUGGGUUCUGAAGAAGCCAGAGCGGCACAAUGCGUGCUUGCAUGAGGCACUUUCAGCCUUUUUAAAUCUGACUCUCUUGCGGUCGCACUAGUGUGGAAUUCUCGGGUGUCAAGG
# B8: ENSMUSG00000090935.575|Synj2bp (ssRNA)
# RNA: GGGAGUUCUACAGUCCGACGAUCGCUUCGAUAUCCGCAUGCUAAUUCAAAUUUUAUGUUUCUUAUAGACUGACUCAAAUAUUCCUACCACCUUAAAAUUAUAUAUGAUGCACCUACCACAUAAAUUAUAAUGUUUAAUGUUUUGAAAAUGGAUUAUAGGUAUUUUUAAGUUUUCAUAAAGUAUUUCUUAUAUUUGUCAUUGUGAAUUAUAUGUAAUUCUAAUAGACACUGUUUGCUUCAGUUGUUUUUGUUUCCUUUUCCUACAGUUUUCUGUGUGGGUGAUUUCAUUUAAUUAAUUGGACAGCUCUUGCGGUCGCACUAGUGUGGAAUUCUCGGGUGUCAAGG
# B9: ENSMUSG00000028439.178|Fam219a (ssRNA)
# RNA: GGGAGUUCUACAGUCCGACGAUCGCUUCGAUAUCCGCAUGCUACAUGUGUGUGCAUGUGUGUGUGCCUGUGUGUGUGCGUGUGCGUGUGUGUAUGUGUGUGCGUGUGUGUGUGUGUGUGUUGUACCCGAGUGUGUGUUGAGCCUAUCUGUCCAGGGAACCAGAUUGGUGUCCGAGAUGAGGAAAUGGCUGUGGCCUGGGAAAUCAGUGAGAGGCCGCUUGGGAAUGAGAAUGCAGUGGACUGAAAGCACAGCCUGGCCAUCUGGAACCUGGGUUCUGGUCCCAGCCUCGGCAUUCUCCCUGAGCUCUUGCGGUCGCACUAGUGUGGAAUUCUCGGGUGUCAAGG
# B10: ENSMUSG00000028439.180|Fam219a (ssRNA)
# RNA: GGGAGUUCUACAGUCCGACGAUCGCUUCGAUAUCCGCAUGCUAUGUGUGUGUGCCUGUGUGUGUGCGUGUGCGUGUGUGUAUGUGUGUGCGUGUGUGUGUGUGUGUGUUGUACCCGAGUGUGUGUUGAGCCUAUCUGUCCAGGGAACCAGAUUGGUGUCCGAGAUGAGGAAAUGGCUGUGGCCUGGGAAAUCAGUGAGAGGCCGCUUGGGAAUGAGAAUGCAGUGGACUGAAAGCACAGCCUGGCCAUCUGGAACCUGGGUUCUGGUCCCAGCCUCGGCAUUCUCCCUGAGCUCCUAAGCAAUCUCUUGCGGUCGCACUAGUGUGGAAUUCUCGGGUGUCAAGG
# B11: ENSMUSG00000028439.177|Fam219a (ssRNA)
# RNA: GGGAGUUCUACAGUCCGACGAUCGCUUCGAUAUCCGCAUGCUAUAUGCACAUGUGUGUGCAUGUGUGUGUGCCUGUGUGUGUGCGUGUGCGUGUGUGUAUGUGUGUGCGUGUGUGUGUGUGUGUGUUGUACCCGAGUGUGUGUUGAGCCUAUCUGUCCAGGGAACCAGAUUGGUGUCCGAGAUGAGGAAAUGGCUGUGGCCUGGGAAAUCAGUGAGAGGCCGCUUGGGAAUGAGAAUGCAGUGGACUGAAAGCACAGCCUGGCCAUCUGGAACCUGGGUUCUGGUCCCAGCCUCGGCAUUCUCCUCUUGCGGUCGCACUAGUGUGGAAUUCUCGGGUGUCAAGG
# B12: ENSMUSG00000028439.179|Fam219a (ssRNA)
# RNA: GGGAGUUCUACAGUCCGACGAUCGCUUCGAUAUCCGCAUGCUAUGUGCAUGUGUGUGUGCCUGUGUGUGUGCGUGUGCGUGUGUGUAUGUGUGUGCGUGUGUGUGUGUGUGUGUUGUACCCGAGUGUGUGUUGAGCCUAUCUGUCCAGGGAACCAGAUUGGUGUCCGAGAUGAGGAAAUGGCUGUGGCCUGGGAAAUCAGUGAGAGGCCGCUUGGGAAUGAGAAUGCAGUGGACUGAAAGCACAGCCUGGCCAUCUGGAACCUGGGUUCUGGUCCCAGCCUCGGCAUUCUCCCUGAGCUCCUACUCUUGCGGUCGCACUAGUGUGGAAUUCUCGGGUGUCAAGG
# B13: ENSMUSG00000043670.57|Diras1|205:210 (ssRNA)
# RNA: GGGAGUUCUACAGUCCGACGAUCGCUUCGAUAUCCGCAUGCUACCUGCCUCUUCACACCUCCAUAGCUUCAUCCUUUGCAGACCUCUCCCUCUAUAUCUCUUUGCUCCCCCACCCCCAUUCUAUCUGCACCCCACAACCACACACUGGAGGUUUGAUCCCUGUGGAUCUGAAAACAGGGACCUGGCUAAGGAACUGCUCAUCCCAGUCAGGCCCAGAGAGGUUACCUUGCCUCUCCAUCUCUGUCCCACACACCCCAGCCAUGCCCACUGUCCCUGUCCCUCACAUUCUAUCACUGUGACCUCCUCUUGCGGUCGCACUAGUGUGGAAUUCUCGGGUGUCAAGG
# Molecular target: TDP-43 (Homo sapiens, UniProt Q13148 1-414)
# Experiment: RNA Bind-n-Seq with designed 260-mer pool; 25 mM Tris-HCl, 150 mM KCl, 3 mM MgCl2, BSA (printed 500 mg/mL), 20 units/mL SUPERase IN; pH not stated; 500 nM RNA pool, 1 h, 4 C; TDP-43 5, 50, 500 nM; high values mean tight binding
# Conditions: protein: recombinant; tags: SBP (GST cleaved off with PreScission; pGEX-GST-SBP)
# Procedure, shortened: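 Duplicate measurements used two independent batches of recombinant SBP-tagged TDP-43, which was captured on streptavidin beads at 5, 50 or 500 nM. The beads were incubated with 500 nM of an in vitro-transcribed 260-nt 3′ UTR oligo pool for 1 h at 4 °C in 25 mM Tris-HCl, 150 mM KCl, 3 mM MgCl2, BSA and SUPERase IN. After washing, biotin elution, reverse transcription, PCR amplification and sequencing, binding was expressed as R: each oligo's normalized read abundance in the bound sample over its abundance in input.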
# TDP-43, sequence (Q13148 whole entry): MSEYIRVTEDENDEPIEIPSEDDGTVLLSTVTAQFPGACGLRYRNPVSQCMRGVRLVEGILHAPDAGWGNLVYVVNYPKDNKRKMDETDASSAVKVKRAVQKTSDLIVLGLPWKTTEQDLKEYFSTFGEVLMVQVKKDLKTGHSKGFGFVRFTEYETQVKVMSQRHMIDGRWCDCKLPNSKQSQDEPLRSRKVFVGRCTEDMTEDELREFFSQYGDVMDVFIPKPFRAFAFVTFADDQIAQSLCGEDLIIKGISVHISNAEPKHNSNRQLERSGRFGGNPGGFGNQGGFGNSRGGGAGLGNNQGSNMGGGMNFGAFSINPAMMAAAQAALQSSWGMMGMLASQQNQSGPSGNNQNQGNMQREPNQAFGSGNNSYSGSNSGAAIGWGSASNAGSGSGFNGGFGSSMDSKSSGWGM
row,Binder,binding signal
1,B1,0.362 R (bound/input frequency ratio)
2,B2,0.514 R (bound/input frequency ratio)
3,B3,2.37 R (bound/input frequency ratio)
4,B4,1 R (bound/input frequency ratio)
5,B5,0.116 R (bound/input frequency ratio)
6,B6,2.54 R (bound/input frequency ratio)
7,B7,0.691 R (bound/input frequency ratio)
8,B8,0.0736 R (bound/input frequency ratio)
9,B9,9.43 R (bound/input frequency ratio)
10,B10,5.95 R (bound/input frequency ratio)
11,B11,8.05 R (bound/input frequency ratio)
12,B12,7.2 R (bound/input frequency ratio)
13,B13,2.63 R (bound/input frequency ratio)

# — paper PMC12864922, “TDP-43 directly inhibits mRNA accumulation in neurites through modulation of mRNA stability”
